From PubChem BioAssay
Activity calls are given as the source filed them.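 How the source made its calls: active means normalized viability below 100% at a tested concentration; inactive means the rest.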

Assay: ovarian cancer cell viability with rucaparib, profiling panel, oncology-focused library, rucaparib conditional (AID 1508598)
Conditions: patient-derived ovarian cancer cells, CellTiter-Glo viability, 144 h, hits give low values
[1] = at 0.000305 µM, OCI-C5x cells, with rucaparib 10 µM, 100% = cells with rucaparib alone
[2] = at 0.000305 µM, OCI-C5x cells, without rucaparib
[3] = at 0.000305 µM, OCI-P5x cells, with rucaparib 20 µM, 100% = cells with rucaparib alone
[4] = at 0.000305 µM, OCI-P5x cells, without rucaparib
[5] = at 0.00122 µM, OCI-C5x cells, with rucaparib 10 µM, 100% = cells with rucaparib alone
[6] = at 0.00122 µM, OCI-C5x cells, without rucaparib
[7] = at 0.00122 µM, OCI-P5x cells, with rucaparib 20 µM, 100% = cells with rucaparib alone
[8] = at 0.00122 µM, OCI-P5x cells, without rucaparib
[9] = at 0.00488 µM, OCI-C5x cells, with rucaparib 10 µM, 100% = cells with rucaparib alone
[10] = at 0.00488 µM, OCI-C5x cells, without rucaparib
[11] = at 0.00488 µM, OCI-P5x cells, with rucaparib 20 µM, 100% = cells with rucaparib alone
[12] = at 0.00488 µM, OCI-P5x cells, without rucaparib
[13] = at 0.0195 µM, OCI-C5x cells, with rucaparib 10 µM, 100% = cells with rucaparib alone
[14] = at 0.0195 µM, OCI-C5x cells, without rucaparib
[15] = at 0.0195 µM, OCI-P5x cells, with rucaparib 20 µM, 100% = cells with rucaparib alone
[16] = at 0.0195 µM, OCI-P5x cells, without rucaparib
[17] = at 0.0781 µM, OCI-C5x cells, with rucaparib 10 µM, 100% = cells with rucaparib alone
[18] = at 0.0781 µM, OCI-C5x cells, without rucaparib
[19] = at 0.0781 µM, OCI-P5x cells, with rucaparib 20 µM, 100% = cells with rucaparib alone
[20] = at 0.0781 µM, OCI-P5x cells, without rucaparib
[21] = at 0.313 µM, OCI-C5x cells, with rucaparib 10 µM, 100% = cells with rucaparib alone
[22] = at 0.313 µM, OCI-C5x cells, without rucaparib
[23] = at 0.313 µM, OCI-P5x cells, with rucaparib 20 µM, 100% = cells with rucaparib alone
[24] = at 0.313 µM, OCI-P5x cells, without rucaparib
[25] = at 1.25 µM, OCI-C5x cells, with rucaparib 10 µM, 100% = cells with rucaparib alone
[26] = at 1.25 µM, OCI-C5x cells, without rucaparib
[27] = at 1.25 µM, OCI-P5x cells, with rucaparib 20 µM, 100% = cells with rucaparib alone
[28] = at 1.25 µM, OCI-P5x cells, without rucaparib
[29] = at 5 µM, OCI-C5x cells, with rucaparib 10 µM, 100% = cells with rucaparib alone
[30] = at 5 µM, OCI-C5x cells, without rucaparib
[31] = at 5 µM, OCI-P5x cells, with rucaparib 20 µM, 100% = cells with rucaparib alone
[32] = at 5 µM, OCI-P5x cells, without rucaparib

Measured: viability

CC[C@]1(O)C[C@@H]2CN(CCc3c([nH]c4ccccc34)[C@@](C(=O)OC)(c3cc4c(cc3OC)N(C=O)[C@@H]3C45CCN4CC=C[C@](CC)([C@H]45)[C@H](OC(C)=O)[C@]3(O)C(=O)OC)C2)C1 (stereo partly specified)
active: [2] 99.3% | [3] 88.8% | [4] 86.4% | [6] 98.8% | [8] 90.1% | [12] 86.3% | [13] 88.9% | [14] 66.1% | [15] 70.6% | [16] 25.9% | [17] 45.1% | [18] 37.2% | [19] 51% | [20] 17.4% | [21] 42.3% | [22] 27.2% | [23] 56.1% | [24] 16.7% | [25] 34.8% | [26] 21.4% | [27] 51% | [28] 12.7% | [29] 41.7% | [30] 24.9% | [31] 50.9% | [32] 13.1%
inactive: [1] 113% | [5] 120% | [7] 102% | [9] 101% | [10] 103% | [11] 105%

CC(=O)O[C@@]1(C(C)=O)CC[C@H]2[C@@H]3C[C@H](C)C4=CC(=O)CC[C@]4(C)[C@@H]3CC[C@@]21C
inactive: [1] 108% | [2] 122% | [4] 101% | [5] 113% | [6] 120% | [7] 101% | [8] 103% | [9] 122% | [10] 119% | [11] 103% | [12] 107% | [13] 114% | [14] 118% | [15] 104% | [16] 113% | [17] 106% | [18] 114% | [20] 111% | [21] 122% | [22] 118% | [23] 102% | [24] 110% | [25] 107% | [26] 120% | [27] 106% | [28] 111% | [29] 105% | [30] 121% | [32] 105%
active: [3] 94.9% | [19] 94% | [31] 92.5%

O=C1[C@H](CC[C@H](O)c2ccc(F)cc2)[C@H](c2ccc(O)cc2)N1c1ccc(F)cc1
inactive: [1] 109% | [2] 121% | [3] 106% | [4] 117% | [5] 107% | [6] 117% | [7] 107% | [8] 114% | [9] 111% | [10] 114% | [11] 101% | [12] 112% | [13] 109% | [14] 118% | [15] 104% | [16] 106% | [17] 107% | [18] 108% | [20] 102% | [21] 111% | [22] 111% | [24] 104% | [25] 126% | [26] 111% | [29] 128% | [30] 103%
active: [19] 98% | [23] 94.9% | [27] 96.5% | [28] 96.4% | [31] 84.2% | [32] 94.6%
